Reference: PubChem BioAssay (NCATS)
Inconclusive results are not listed. A call without a number means that no potency is given here. Activity calls are given as the source filed them. Calls come from the whole dose curve; as a rule, active = well fitted inhibition curve with a large enough effect; inconclusive = small, poorly fitted or top-dose-only effect; inactive = flat fitted curve, though single readings scatter.

Tests used:
Experiment in all cases: qHTS profiling for inhibitors of Plasmodium falciparum proliferation (AID 504749); note: nearly all actives have a fitted effect of over 60% in size
Conditions in all cases: P. falciparum in erythrocytes, SYBR Green DNA, 72 h; series mostly up to 12.8 µM
ATS189 = system: ATS189
Summary of the method: (§1)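 Infected RBCs, 0.3% parasitemia/2.5% Hct final; cpd 72 h, 37 C, 5% CO2; lysis buffer with saponin/triton/SYBR Green I, o/n RT dark; FI 485/535; norm. to artemisinin (0.29 uM) and DMSO.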

CP217 = system: CP217
Summary of the method: as §1

CP247 = system: CP247
Summary of the method: as §1

CP250 = system: CP250
Summary of the method: as §1

CP252 = system: CP252
Summary of the method: as §1

CP256 = system: CP256
Summary of the method: as §1

DIV14 = system: DIV14
Summary of the method: as §1

PAD = system: PAD
Summary of the method: as §1

SC27B = system: SC27B
Summary of the method: as §1

W2 = system: W2
Summary of the method: as §1

AA1029 = system: AA1029
Summary of the method: as §1

AS120 = system: AS120
Summary of the method: as §1

ATS95 = system: ATS95
Summary of the method: as §1

CP203 = system: CP203
Summary of the method: as §1

CP237 = system: CP237
Summary of the method: as §1

CP260 = system: CP260
Summary of the method: as §1

CP286 = system: CP286
Summary of the method: as §1

N140 = system: N140
Summary of the method: as §1

P94_40 = system: P94_40
Summary of the method: as §1

TAB165 = system: TAB165
Summary of the method: as §1
Potency is the fitted concentration of half-maximal effect.

| Compound | Potency (ATS189) | Potency (CP217) | Potency (CP247) | Potency (CP250) | Potency (CP252) | Potency (CP256) | Potency (DIV14) | Potency (PAD) | Potency (SC27B) | Potency (W2) | Potency (AA1029) | Potency (AS120) | Potency (ATS95) | Potency (CP203) | Potency (CP237) | Potency (CP260) | Potency (CP286) | Potency (N140) | Potency (P94_40) | Potency (TAB165) |
| --- | --- | --- | --- | --- | --- | --- | --- | --- | --- | --- | --- | --- | --- | --- | --- | --- | --- | --- | --- | --- |
| CN1CCC[C@@H](CC2c3ccccc3Sc3ccccc32)C1 | inactive | inactive | inactive | inactive | inactive | inactive | 2.28 µM (active) | inactive | inactive | 1.44 µM (active) | – | – | – | – | – | – | – | – | – | – |
| CC1(C)S[C@@H]2[C@H](NC(=O)[C@@H](N)c3ccccc3)C(=O)N2[C@H]1C(=O)O[C@H]1OC(=O)c2ccccc21 | inactive | inactive | inactive | inactive | inactive | inactive | inactive | inactive | inactive | inactive | inactive | inactive | inactive | inactive | inactive | inactive | inactive | inactive | inactive | inactive |
| COc1cc(N)c(Cl)cc1C(=O)N[C@H]1CCN(CCCOc2ccc(F)cc2)C[C@H]1OC | – | – | – | – | – | 2.82 µM (active) | – | – | – | 5.1 µM (active) | – | – | – | inactive | – | 3.16 µM (active) | 3.55 µM (active) | – | 3.16 µM (active) | 3.55 µM (active) |
| CCOC(=O)O[C@]1(C(=O)COC(=O)CC)CC[C@@H]2[C@@H]3CCC4=CC(=O)C=C[C@@]4(C)[C@H]3[C@H](O)C[C@]21C | inactive | inactive | inactive | inactive | inactive | inactive | inactive | inactive | inactive | – | inactive | inactive | inactive | inactive | inactive | inactive | inactive | inactive | inactive | inactive |
| C[C@@H](C(=O)O)c1ccc(C(=O)c2ccccc2)s1 | inactive | inactive | inactive | inactive | inactive | inactive | inactive | inactive | inactive | inactive | inactive | inactive | inactive | inactive | inactive | inactive | inactive | inactive | inactive | inactive |
| NS(=O)(=O)c1cc2c(cc1C(F)(F)F)N[C@H](Cc1ccccc1)NS2(=O)=O | inactive | inactive | inactive | inactive | inactive | inactive | inactive | inactive | inactive | inactive | inactive | inactive | inactive | inactive | inactive | inactive | inactive | inactive | inactive | inactive |
| CC(=O)[C@@H]1CC[C@@H]2[C@@H]3C[C@H](C)C4=CC(=O)CC[C@@]4(C)[C@H]3[C@H](O)C[C@]21C | inactive | inactive | inactive | inactive | inactive | inactive | inactive | inactive | inactive | – | inactive | inactive | inactive | inactive | inactive | inactive | inactive | inactive | – | inactive |
| CCN(CC)[C@@H](C)CN1c2ccccc2Sc2ccccc21 | – | – | – | – | – | inactive | – | inactive | – | – | – | – | – | – | – | – | – | – | – | – |
| O=C(O)[C@@H]1[C@@H]2C[C@H]3c4[nH]c5ccccc5c4CCN3C[C@@H]2CC[C@@H]1O | – | – | – | inactive | – | – | – | – | inactive | – | – | – | – | inactive | – | – | – | inactive | – | – |
| O=C(OC[C@@H](O)CO)c1ccccc1Nc1ccnc2cc(Cl)ccc12 | inactive | inactive | inactive | inactive | inactive | – | – | – | inactive | – | inactive | inactive | inactive | inactive | inactive | inactive | – | inactive | inactive | inactive |
| CCCCC[C@H](O)/C=C\[C@H]1[C@H](C/C=C\CCCC(=O)O)[C@@H](O)C[C@H]1O (tested in a mixture with another compound) | inactive | inactive | inactive | inactive | inactive | inactive | inactive | inactive | inactive | inactive | inactive | inactive | inactive | inactive | inactive | inactive | inactive | inactive | inactive | inactive |
| CCC(=O)[C@@]1(C)[C@H](C)C[C@@H]2[C@@H]3CCC4=CC(=O)C=C[C@@]4(C)[C@H]3[C@H](O)C[C@]21C | inactive | inactive | inactive | inactive | inactive | inactive | inactive | inactive | inactive | 5.1 µM (active) | inactive | inactive | inactive | inactive | 3.55 µM (active) | – | – | – | inactive | inactive |
| O=C1O[C@@H]([C@@H](O)CO)[C@@H](O)[C@H]1O | inactive | inactive | inactive | inactive | inactive | inactive | inactive | inactive | inactive | inactive | inactive | inactive | inactive | inactive | inactive | inactive | inactive | inactive | inactive | inactive |
| CC=C(/C(=C/C)c1ccc(O)cc1)c1ccc(O)cc1 | inactive | inactive | inactive | inactive | inactive | inactive | inactive | inactive | inactive | inactive | inactive | inactive | inactive | inactive | inactive | inactive | inactive | inactive | inactive | inactive |
| COc1cc2nc(N3CCN(C(=O)[C@@H]4CCCO4)CC3)nc(N)c2cc1OC | inactive | inactive | inactive | inactive | inactive | inactive | inactive | inactive | inactive | – | inactive | inactive | inactive | inactive | inactive | inactive | inactive | inactive | inactive | inactive |
| CC(=O)O[C@H]1C[C@@]2(C)[C@H](C[C@@H](O)[C@H]3[C@@]4(C)CC[C@@H](O)[C@@H](C)[C@H]4CC[C@@]32C)C1=C(CCC=C(C)C)C(=O)O | inactive | inactive | inactive | inactive | inactive | inactive | inactive | inactive | inactive | inactive | inactive | inactive | inactive | inactive | inactive | inactive | inactive | inactive | inactive | inactive |
| CC(C)(C)NC[C@H](O)COc1cccc2c1C[C@@H](O)[C@@H](O)C2 | inactive | inactive | inactive | inactive | inactive | inactive | inactive | inactive | inactive | inactive | inactive | inactive | inactive | inactive | inactive | inactive | inactive | inactive | inactive | inactive |
| CCC(=O)OCC(=O)[C@@]1(OC(=O)CC)[C@H](C)C[C@@H]2[C@@H]3[C@H]([C@@H](O)C[C@@]21C)[C@]1(C)C=CC(=O)C=C1C[C@@H]3Cl | – | – | – | – | inactive | – | 5.1 µM (active) | – | – | 1.61 µM (active) | inactive | – | – | – | – | 3.98 µM (active) | – | – | – | 3.98 µM (active) |
| C=Cc1c(C)c2cc3nc(cc4[nH]c(cc5nc(cc1[nH]2)C(C)=C5CCC(=O)O)c(CCC(=O)OC)c4C)[C@@]1(C)C3=CC=C(C(=O)OC)[C@H]1C(=O)OC (tested in a mixture with another compound) | 7.08 µM (active) | 10 µM (active) | 10 µM (active) | 10 µM (active) | – | – | 8.49 µM (active) | 1.41 µM (active) | 5.62 µM (active) | 1.69 µM (active) | 5.01 µM (active) | 5.62 µM (active) | 7.94 µM (active) | – | 5.01 µM (active) | 2.51 µM (active) | 4.47 µM (active) | 7.08 µM (active) | 3.55 µM (active) | 6.31 µM (active) |
| O=C(O)COCCN1CCN([C@@H](c2ccccc2)c2ccc(Cl)cc2)CC1 | inactive | inactive | inactive | inactive | inactive | inactive | inactive | inactive | inactive | 4.55 µM (active) | inactive | inactive | inactive | inactive | inactive | inactive | inactive | inactive | inactive | inactive |
| COC(=O)[C@@H]1[C@@H]2C[C@H]3c4[nH]c5cc(OC)ccc5c4CCN3C[C@@H]2C[C@H](OC(=O)/C=C\c2cc(OC)c(OC)c(OC)c2)[C@H]1OC | – | 3.55 µM (active) | – | – | – | – | 5.73 µM (active) | – | – | 1.81 µM (active) | 3.16 µM (active) | 3.55 µM (active) | – | – | – | – | – | 3.55 µM (active) | – | 3.16 µM (active) |
| CN[C@H]1[C@@H](O)[C@@H](NC)[C@@H]2O[C@@]3(O)C(=O)C[C@@H](C)O[C@H]3O[C@H]2[C@H]1O | inactive | inactive | inactive | inactive | inactive | inactive | inactive | inactive | inactive | inactive | inactive | inactive | inactive | – | inactive | inactive | inactive | inactive | inactive | inactive |
| CCc1c(C)[nH]c2c1C(=O)[C@H](CN1CCOCC1)CC2 | inactive | inactive | inactive | inactive | inactive | inactive | inactive | inactive | inactive | inactive | inactive | inactive | inactive | – | inactive | inactive | inactive | inactive | inactive | inactive |
| CCO[C@H]1O[C@@H]([C@H](COCc2ccccc2)OCc2ccccc2)[C@@H](OCc2ccccc2)[C@H]1O | – | inactive | inactive | inactive | inactive | – | – | inactive | inactive | – | inactive | – | inactive | inactive | inactive | inactive | inactive | – | – | – |
| Clc1ccc([C@H](Cn2ccnc2)OCc2c(Cl)cccc2Cl)c(Cl)c1 | 3.98 µM (active) | 2.24 µM (active) | 3.16 µM (active) | 2.51 µM (active) | 3.16 µM (active) | – | 5.1 µM (active) | 3.55 µM (active) | 1.58 µM (active) | 2.03 µM (active) | – | 1.26 µM (active) | – | 6.42 µM (active) | 3.16 µM (active) | – | – | 3.16 µM (active) | 3.16 µM (active) | 0.355 µM (active) |
| COc1cc(N[C@@H](C)CCCN)c2ncccc2c1 | 2.24 µM (active) | 1.12 µM (active) | 3.55 µM (active) | 1.26 µM (active) | 1.26 µM (active) | 1.26 µM (active) | 0.572 µM (active) | 0.891 µM (active) | 2 µM (active) | 2.03 µM (active) | 2.51 µM (active) | 0.794 µM (active) | 3.16 µM (active) | 3.61 µM (active) | 2.51 µM (active) | 1.41 µM (active) | 0.891 µM (active) | 2.82 µM (active) | 1.41 µM (active) | 0.891 µM (active) |
